According to PubChem BioAssay:
Activity calls are given as the source filed them.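 How the source made its calls, unless noted: active means NADPH fluorescence slope more negative than the mean of all samples by about 3 SD, 99.7% confidence; inactive means the rest.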

Tests used:
[1] = inhibitors of TNFa-induced NFkB p65 translocation, primary screen, imaging, HUVEC, MLSMR starter and 10KST1 sets (AID 438;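 active means inhibition above 20% together with a positive visual image hit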;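 further: compound added about 3h40 before a 20 min TNFalpha stimulation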;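 on inhibition: signal is the nuclear over cytoplasmic p65 intensity ratio per well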); settings: HUVEC TNFa-induced p65 nuclear translocation; cell count: measured here: nuclei count (cytotoxicity indicator), at 2.08 µM; inhibition: at 2 µM, stronger effect = higher value, 0% TNFa-plus-vehicle, 100% no-TNFa wells
[2] = reduction of polyQ htt aggregates in cells – imaging, exon1htt(103Q)mCFP cells, high-content imaging, primary screen (AID 483;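 active means visual image review flags a hit and inhibition of aggregation exceeds 20%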;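 further: compound exposure lasted 3 days before fixation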;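 on nuclei count: percent of the per-plate median nuclei count of sample wells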); settings: exon1htt(103Q)mCFP cell line, aggregate imaging, at 2 µM; inhibition of aggregation: stronger effect = higher value; nuclei count: measured here: cell count, toxicity
[3] = endothelial E-selectin expression blockers – imaging, HUVEC, immunofluorescence, MLSMR starter and 10KST1 sets, primary screen (AID 487;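 active means visually confirmed hit in the image check and inhibition above 20%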;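 on inhibition: signal is fraction of cell area covered by stained E-selectin grains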;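 on nuclei count: 100% = median nuclei count of all wells on the same plate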); settings: HUVEC TNFalpha-induced E-selectin immunofluorescence imaging, at 2 µM; inhibition: stronger effect = higher value; nuclei count: measured here: cell number, toxicity
[4] = target: Voltage-gated potassium channel subunit beta-2 (Rattus norvegicus) (UniProt P62483); assay: inhibitors of rat Kvbeta2 reductase activity – biochemical, NADPH fluorescence, primary screen (AID 622;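 active means fluorescence slope higher than the sample average by over 3 SD, cut at about -0.22 in these data, passing the limit was not always enough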;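 further: slope of raw intensity against log time taken from 70 to 1610 s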); settings: recombinant KvBeta, 4-cyanobenzaldehyde reduction, at 10 µM, stronger effect = higher value
Voltage-gated potassium channel subunit beta-2 (Rattus norvegicus), sequence (P62483 whole entry, looked up): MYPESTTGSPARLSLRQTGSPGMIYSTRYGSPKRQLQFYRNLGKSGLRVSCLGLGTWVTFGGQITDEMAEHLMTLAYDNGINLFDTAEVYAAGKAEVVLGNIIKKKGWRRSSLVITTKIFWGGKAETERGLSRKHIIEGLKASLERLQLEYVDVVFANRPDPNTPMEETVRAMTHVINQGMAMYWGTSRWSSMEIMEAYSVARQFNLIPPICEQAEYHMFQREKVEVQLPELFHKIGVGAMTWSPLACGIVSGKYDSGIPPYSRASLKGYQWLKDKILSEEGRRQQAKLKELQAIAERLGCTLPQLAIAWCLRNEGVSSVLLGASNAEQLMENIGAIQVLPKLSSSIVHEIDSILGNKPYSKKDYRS

[5] = target: Voltage-gated potassium channel subunit beta-2 (Rattus norvegicus) (UniProt P62483); assay: enhancers of rat Kvbeta2 NADPH turnover – biochemical, NADPH fluorescence, primary screen (AID 623); settings: Recombinant KvBeta, NADPH fluorescence decrease slope, 10 min; at 10 µM; stronger effect = lower value;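 further: fluorescence intensity change per second fitted from 20 to 320 s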
[6] = target: Alpha-2C adrenergic receptor (Homo sapiens) (UniProt P18825); assay: compounds altering alpha2C-coupled GIRK flux – cell-based, HEK293 alpha2C/GIRK1/2, thallium flux, primary screen (AID 624;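 active means fluorescence slope after compound addition differing from the mean of all screened samples at 99.7% confidence, in either direction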;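 further: slope of fluorescence ratio to pre-addition baseline per second over 15 to 24 s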); settings: thallium flux BTC fluorescence, at 10 µM, actives lie on both sides
Alpha-2C adrenergic receptor (Homo sapiens), sequence (P18825 whole entry, looked up): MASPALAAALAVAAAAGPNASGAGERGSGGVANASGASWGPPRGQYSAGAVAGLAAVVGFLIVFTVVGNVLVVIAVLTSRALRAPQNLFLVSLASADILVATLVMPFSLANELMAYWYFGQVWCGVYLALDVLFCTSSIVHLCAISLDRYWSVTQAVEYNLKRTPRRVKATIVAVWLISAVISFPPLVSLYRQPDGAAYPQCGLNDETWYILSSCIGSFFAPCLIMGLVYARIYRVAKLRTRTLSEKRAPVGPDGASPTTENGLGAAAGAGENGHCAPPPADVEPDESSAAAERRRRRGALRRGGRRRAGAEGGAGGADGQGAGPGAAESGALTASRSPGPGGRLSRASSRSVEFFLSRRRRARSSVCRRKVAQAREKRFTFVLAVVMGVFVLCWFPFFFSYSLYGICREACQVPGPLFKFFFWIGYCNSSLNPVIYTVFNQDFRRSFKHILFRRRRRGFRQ

[7] = blockers of RIG-like receptor reporter activation – cell-based, Sendai virus stimulus, luciferase, 10K MLSCN set, TLR/RLR signaling modifier project, primary screen (AID 602276;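 active means inhibition at or above 50% at 10 µM; inactive means inhibition below 50%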;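 further: firefly luciferase from ISG56 promoter only with Renilla not read in this screen; 0% = Sendai virus plus DMSO and 100% = medium plus DMSO without virus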); settings: HEK293 RL24 IRF3 luciferase reporter, at 10 µM, stronger effect = higher value
[8] = TLR3 IRF3 reporter activation blockers – cell-based, poly I:C stimulus, luciferase, 10K MLSCN set, primary screen (AID 602277;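 active means inhibition of the reporter signal at or above 50%; inactive means inhibition below 50%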); settings: HEK293-TLR3 RL24 IRF3 luciferase reporter, at 10 µM, stronger effect = higher value

SMILES | cell count [1] | inhibition [1] | inhibition of aggregation [2] | nuclei count [2] | inhibition [3] | nuclei count [3] | fluorescence slope [4] | NADPH fluorescence slope [5] | slope [6] | inhibition [7] | inhibition [8]
COc1ccc(S(=O)(=O)N(CC(=O)N2CCN(c3ccccc3OC)CC2)c2ccccc2)cc1 | 291 | 5.2% (inactive) | -12.6% (inactive) | 104% | 20% (inactive) | 111% | -0.474 (inactive) | -4.9e-05 (inactive) | 0.00648 (inactive) | 8.76% (inactive) | 13.4% (inactive)
Cc1ccc(C(C(=O)NC2CCCCC2)N2CCOCC2)cc1 (stereo not drawn) | 674 | -5.2% (inactive) | -13% (inactive) | 114% | -41.7% (inactive) | 125% | -0.468 (inactive) | -0.000297 (inactive) | 0.00526 (inactive) | -0.432% (inactive) | 15.1% (inactive)
CCOC(=O)c1[nH]c(C)c(C(=O)Nc2ccc(Cl)cc2)c1C | 709 | -1.6% (inactive) | -32.6% (inactive) | 89.1% | -32% (inactive) | 114% | -0.591 (inactive) | 2.4e-05 (inactive) | 0.00669 (inactive) | 6.23% (inactive) | -11% (inactive)
CC1=Nn2c(nnc2-c2ccccn2)SC1 | 378 | 4.8% (inactive) | -0.1% (inactive) | 68.5% | -158% (inactive) | 198% | -0.443 (inactive) | -4.3e-05 (inactive) | 0.00557 (inactive) | 7.81% (inactive) | 11.5% (inactive)
CCN(CC)CCOc1cccc(C(C)C)c1 | 657 | -5.3% (inactive) | -2.7% (inactive) | 104% | 1.1% (inactive) | 76.3% | -0.393 (inactive) | -7.6e-05 (inactive) | 0.00629 (inactive) | 6.62% (inactive) | 13.5% (inactive)
CC(C)NC(=O)c1ccc2c(c1)nnn2C | 836 | 8.2% (inactive) | 4.8% (inactive) | 104% | -59.5% (inactive) | 116% | -0.471 (inactive) | 2.3e-05 (inactive) | 0.0055 (inactive) | -4.12% (inactive) | 11.6% (inactive)
FC(F)(F)c1cc(-c2ccccc2)nc(N2CCCCC2)n1 | 286 | 3.3% (inactive) | 3.7% (inactive) | 100% | -8.9% (inactive) | 105% | -0.578 (inactive) | -3.3e-05 (inactive) | 0.00434 (inactive) | 12.9% (inactive) | 12.8% (inactive)
CCc1nnc2sc(-c3cc(-c4ccccc4)nc4ccccc34)nn12 | 267 | 5.4% (inactive) | 7.4% (inactive) | 87% | 3.3% (inactive) | 90.4% | -0.436 (inactive) | 2.9e-06 (inactive) | 0.00312 (inactive) | 8.15% (inactive) | 26.8% (inactive)
COc1cccc(-c2nnc(NC(=O)c3ccccc3Br)o2)c1 | 718 | -6.9% (inactive) | -5.7% (inactive) | 110% | -17.4% (inactive) | 117% | -0.421 (inactive) | -3.3e-05 (inactive) | 0.00691 (inactive) | 4.13% (inactive) | 17.2% (inactive)
Cc1ccc(C)c(-n2c(CNC(=O)c3ccco3)nnc2SCC(=O)Nc2nnc(C)s2)c1 | 656 | -6.4% (inactive) | 20.8% (inactive) | 99.5% | 3.7% (inactive) | 120% | -0.528 (inactive) | -3e-05 (inactive) | 0.0063 (inactive) | 14.2% (inactive) | 36.2% (inactive)
COc1ccc(Oc2c(C)oc3cc(OC(=O)N4CCOCC4)ccc3c2=O)cc1 | 770 | -4.9% (inactive) | 11.1% (inactive) | 95.2% | -28.1% (inactive) | 112% | -0.402 (inactive) | 2.6e-05 (inactive) | 0.00567 (inactive) | 3.22% (inactive) | -6.73% (inactive)
COc1cc2c(cc1OC)C(C)N(C(=O)c1cc3n(n1)C(C(F)(F)F)CC(c1ccco1)N3)CC2 (stereo not drawn) | 591 | 9.6% (inactive) | -0.8% (inactive) | 97.6% | -22% (inactive) | 96.6% | -0.613 (inactive) | 1.3e-05 (inactive) | 0.00369 (inactive) | 25.6% (inactive) | 19.1% (inactive)
Cc1oc(-c2ccccc2F)nc1CS(=O)(=O)CC(=O)N1CCN(Cc2ccccc2)CC1 | 853 | -4% (inactive) | -23.9% (inactive) | 90.4% | -96.8% (inactive) | 109% | -0.498 (inactive) | -4.4e-05 (inactive) | 0.00602 (inactive) | 6.04% (inactive) | -4.63% (inactive)
CCc1nnc(NC(=O)c2ccc(COc3ccccc3)o2)s1 | 736 | -49% (inactive) | -1.8% (inactive) | 101% | -18.9% (inactive) | 102% | -0.519 (inactive) | -2.5e-05 (inactive) | 0.00512 (inactive) | -7.49% (inactive) | 3.46% (inactive)
COCCCNC(=O)C1CCN(C(=O)Nc2ccc(Cl)cc2)CC1 | 577 | 5% (inactive) | 18.9% (inactive) | 96.2% | 33.6% (inactive) | 82.1% | -0.457 (inactive) | 1.1e-05 (inactive) | 0.00588 (inactive) | 11.2% (inactive) | 34.3% (inactive)
Cc1ccc(S(=O)(=O)N2CCOCC(=O)NCCOCCNC(=O)COCC2)cc1 | 592 | 2.1% (inactive) | -15.3% (inactive) | 116% | -89.9% (inactive) | 108% | -0.622 (inactive) | -2.4e-05 (inactive) | 0.00426 (inactive) | 9.52% (inactive) | 9.55% (inactive)
COc1ccc(-c2nnc(-c3ccc(N)cc3)o2)cc1 | 332 | 5.5% (inactive) | 9.6% (inactive) | 111% | -145% (inactive) | 124% | -0.0553 (active) | -2.2e-05 (inactive) | 0.00409 (inactive) | -34.1% (inactive) | -82.2% (inactive)
Cc1nc(CNS(=O)(=O)c2cccc(F)c2)cs1 | 307 | 5% (inactive) | 14.1% (inactive) | 87.9% | -10.3% (inactive) | 92.4% | -0.506 (inactive) | -3.7e-05 (inactive) | 0.00673 (inactive) | 7.13% (inactive) | 20.4% (inactive)
CCCCOc1ccc(N(CC(=O)NC2CCCC2)C(=O)CCC(=O)Nc2ccccn2)cc1 | 582 | -1.5% (inactive) | -1.9% (inactive) | 94% | -7.6% (inactive) | 101% | -0.416 (inactive) | 1.8e-06 (inactive) | 0.00642 (inactive) | 15.8% (inactive) | 28.8% (inactive)
COc1ccc(-c2nc(CSCC(=O)N3CCN(c4cccc(C)c4)C(C)C3)c(C)o2)cc1OC (stereo not drawn) | 549 | 2.3% (inactive) | 11.5% (inactive) | 92.1% | 5.7% (inactive) | 83.2% | -0.429 (inactive) | -5.4e-05 (inactive) | 0.00539 (inactive) | 4.11% (inactive) | 8.34% (inactive)
CC(C)Cn1c(-c2ccc(F)cc2)n[nH]c1=S | 390 | 2.6% (inactive) | -11.3% (inactive) | 106% | -69.3% (inactive) | 118% | -0.395 (inactive) | -3.7e-05 (inactive) | 0.0039 (inactive) | 9.62% (inactive) | 12.7% (inactive)
CCOC(=O)CSc1nnc(-c2ccc(Cl)cc2Cl)o1 | 376 | 1.9% (inactive) | -9.2% (inactive) | 93.8% | -57.5% (inactive) | 116% | -0.405 (inactive) | -2.6e-05 (inactive) | 0.00557 (inactive) | 4.99% (inactive) | 2.18% (inactive)
CCCCn1nc(C(=O)N2CCc3ccccc32)c2ccccc2c1=O | 423 | -9% (inactive) | -20.9% (inactive) | 112% | 36.5% (inactive) | 41.8% | -0.473 (inactive) | 2e-05 (inactive) | 0.0045 (inactive) | -1.51% (inactive) | 20.2% (inactive)
CCC(CO)Nc1ncnc2c1cnn2-c1ccc(Cl)cc1 (stereo not drawn) | 550 | 10% (inactive) | 7.5% (inactive) | 101% | 10.3% (inactive) | 111% | -0.54 (inactive) | -1.3e-05 (inactive) | 0.00667 (inactive) | 38.4% (inactive) | -14% (inactive)
Fc1ccc(Cn2nnc(-c3ccc(CN4CCOCC4)cc3)n2)cc1 | 299 | 4.3% (inactive) | 11.5% (inactive) | 102% | 9.3% (inactive) | 117% | -0.44 (inactive) | -1.1e-05 (inactive) | 0.00406 (inactive) | -2.6% (inactive) | -37.2% (inactive)
COc1ccc(CN(C2CCCC2)S(=O)(=O)c2ccc(-n3cnnn3)cc2)cc1OC | 527 | -5.8% (inactive) | -15% (inactive) | 115% | -39.4% (inactive) | 124% | -0.57 (inactive) | -1.6e-05 (inactive) | 0.00406 (inactive) | 15.1% (inactive) | 18.9% (inactive)
Cc1ccc(Br)cc1S(=O)(=O)N1CCN(c2ccccc2)CC1 | 391 | -2.2% (inactive) | -16% (inactive) | 108% | -51.5% (inactive) | 129% | -0.463 (inactive) | -1.8e-05 (inactive) | 0.0036 (inactive) | 5.17% (inactive) | 31.3% (inactive)
CCOC(=O)Cc1ccc(NS(=O)(=O)c2ccc(SC)cc2)cc1 | 326 | -7.2% (inactive) | -3.4% (inactive) | 97.6% | -95.5% (inactive) | 109% | -0.494 (inactive) | -6.8e-05 (inactive) | 0.00542 (inactive) | -2.4% (inactive) | 9.62% (inactive)
